What was measured:
Details in all cases: concentration: 1 μM,replicates: in singlicate; n = 1
WNK1 = test system: WNK1
WNK2 = test system: WNK2
WNK3 = test system: WNK3
WNK4 = test system: WNK4
YANK1 = test system: T1, YANK1
T1 construct: gene STK32A

YANK2 = test system: T2, YANK2
T2 construct: gene STK32B

YANK3 = test system: T3, YANK3
T3 construct: gene STK32C

YES = test system: T4, YES
T4 construct: gene YES1

YSK1 = test system: T5, YSK1
T5 construct: gene STK25

YSK4 = test system: T6, YSK4
T6 construct: gene MAP3K19
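Note: KINOMEscan kinase panel screen.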

Compound | %Inh (WNK1) | %Inh (WNK2) | %Inh (WNK3) | %Inh (WNK4) | %Inh (YANK1) | %Inh (YANK2) | %Inh (YANK3) | %Inh (YES) | %Inh (YSK1) | %Inh (YSK4)
COc1cc2nccc(Nc3ccc(Oc4ccccc4)cc3)c2cc1OC.Cl [GI261656] | 0% | 0% | 42% | 28% | 7% | 0% | 0% | 79% | 0% | 0%
Nc1nccc(-c2ccc3c(N)n[nH]c3c2)n1 [GSK1034945] | 6% | 0% | 3% | 0% | 21% | 0% | 9% | 0% | 17% | 72%
FC(F)(F)c1cc(Br)cc(Nc2nccc(-c3cnn4ncccc34)n2)c1 [GW810578] | 14% | 25% | 0% | 0% | 0% | 0% | 25% | 0% | 0% | 64%
CC(C)c1nc(-c2cccc(NS(=O)(=O)c3ccccc3)c2)c(-c2ccnc(Nc3ccc4c(c3)CN(C)CC4)n2)s1 [GSK1649598] | 8% | 0% | 12% | 0% | 20% | 28% | 11% | 99.7% | 56% | 55%
Cn1ccc2ncnc(Oc3ccc(NC(=O)Nc4cccc(C(F)(F)F)c4)c(Cl)c3)c21 | 0% | 0% | 0% | 0% | 0% | 0% | 13% | 0% | 0% | 77%
N#Cc1cccc(C(=O)NC2CCN(c3ccnc(Nc4ccc(F)cc4)n3)C2)c1 (stereo not drawn) [GSK1379708] | 0% | 0% | 12% | 76% | 2% | 0% | 10% | 0% | 0% | 16%
COc1ccc(Nc2nccc(N3CCC(NC(=O)c4cccc(C#N)c4)C3)n2)cc1 (stereo not drawn) [GSK1379730] | 2% | 5% | 18% | 0% | 0% | 0% | 0% | 15% | 0% | 0%
CCOC(=O)N1CCC(n2cnc(-c3ccc(F)cc3)c2-c2ccnc(N)n2)CC1 [SB-219952] | 28% | 72% | 45% | 0% | 15% | 15% | 0% | 10% | 0% | 9%
C[C@@H](Oc1cc(-n2cnc3ccc(-c4ccncc4)cc32)sc1C(N)=O)c1ccccc1Cl [GSK483724] | 46% | 63% | 79% | 51% | 18% | 1% | 28% | 16% | 2% | 68%
CN(c1ccccc1CNc1nc(Nc2ccc3c(c2)CC(=O)N3)ncc1C(F)(F)F)S(C)(=O)=O | 0% | 0% | 0% | 0% | 11% | 0% | 0% | 29% | 11% | 91.4%
O=C(Nc1ccccc1)c1cccc(Oc2ccc3nccn3n2)c1 | 4% | 3% | 8% | 36% | 0% | 0% | 0% | 0% | 0% | 12%
CN1CCN(CCNc2nc3cc(Oc4ccc(NC(=O)Nc5cc(C(F)(F)F)ccc5F)cc4)ccc3[nH]2)CC1.Cl.Cl [GW768504] | 0% | 0% | 0% | 0% | 0% | 0% | 4% | 0% | 9% | 10%
COc1cccc(OC)c1C(=O)Nc1cccc(-c2nn3ccccc3c2-c2ccnc(Nc3cccc(F)c3)n2)c1 [GSK361065] | 0% | 0% | 0% | 0% | 0% | 11% | 0% | 36% | 1% | 0%
Cc1cccc2c(-c3ccncc3)c(-c3ccc(F)cc3)nn12.Cl [GW461487] | 0% | 0% | 13% | 0% | 27% | 8% | 22% | 11% | 11% | 0%
O=C(NCC1CC1)c1ccc(-c2cc(C(=O)NC3CC3)ccc2F)cc1 [GW810445] | 0% | 24% | 11% | 10% | 0% | 0% | 0% | 0% | 3% | 6%
Cl.c1ccc(Oc2ccc(Nc3ccnc4cc(-c5ccc(CN6CCNCC6)o5)ccc34)cc2)nc1 [GW567142] | 0% | 16% | 11% | 0% | 0% | 0% | 0% | 70% | 22% | 30%
COc1cc2ncn(-c3cc(OCC4CCCCC4)c(C(N)=O)s3)c2cc1OC [GSK204559] | 0% | 0% | 0% | 0% | 0% | 8% | 6% | 4% | 24% | 35%

Compound | %Inh (WNK1) | %Inh (WNK2) | %Inh (WNK3) | %Inh (WNK4) | %Inh (YANK1) | %Inh (YANK2) | %Inh (YANK3) | %Inh (YES) | %Inh (YSK1) | %Inh (YSK4)
C[C@@H]1CNc2c(sc3ccc4nc(-c5ccc(O)cc5)ccc4c23)C(=O)N1 | 0% | 2% | 0% | 11% | 0% | 9% | 1% | 0% | 0% | 46%
COc1cc2c(Nc3ccc(NC(=O)c4ccccc4)cc3)ncnc2cc1OCCCN1CCOCC1 [GSK301329] | 1% | 31% | 12% | 0% | 14% | 0% | 10% | 46% | 6% | 12%
CN1CCN(CCCNc2nccc(-c3c(-c4ccc(F)cc4)nn4cc(C(N)=O)ccc34)n2)CC1 [GW622475] | 9% | 8% | 20% | 14% | 20% | 17% | 16% | 24% | 22% | 14%
CCN1CCN(CCCC(=O)Nc2n[nH]c3nc(-c4ccc(O)cc4)c(Br)cc23)CC1 [SB-731579] | 0% | 0% | 0% | 0% | 0% | 0% | 0% | 0% | 0% | 85%
CN(c1ccc2c(c1)nc(NCc1ccc(F)cc1)n2C)c1ccnc(Nc2ccc(CS(C)(=O)=O)cc2)n1.Cl [GW813244] | 17% | 3% | 13% | 0% | 0% | 0% | 0% | 7% | 4% | 99.3%
CS(=O)(=O)c1cccc(CNc2nc(Nc3ccc4c(c3)[C@@H]3C[C@@H]4CNC3=O)ncc2C(F)(F)F)c1 | 0% | 0% | 0% | 0% | 0% | 0% | 0% | 0% | 0% | 98.5%
CN(c1cccc(CNc2nc(Nc3ccc4c(c3)CC(=O)N4)ncc2C(F)(F)F)c1)S(C)(=O)=O | 0% | 0% | 0% | 0% | 0% | 0% | 0% | 3% | 0% | 96.8%
NC(=O)c1ccc(-c2cc3ncnc(SCC(=O)O)c3s2)cc1 | 0% | 0% | 0% | 0% | 0% | 0% | 0% | 0% | 0% | 63%
CC(=O)Nc1ccc(-c2cc3ncnc(SCC(=O)O)c3s2)cc1 | 2% | 0% | 0% | 2% | 0% | 0% | 26% | 0% | 11% | 50%
CC(C(=O)NC1CCN(c2ccnc(Nc3ccc(F)cc3)n2)C1)c1ccc(Cl)cc1 (stereo not drawn) [GSK1379713] | 1% | 0% | 73% | 0% | 0% | 0% | 0% | 0% | 0% | 0%
CCn1c(-c2nonc2N)nc2cncc(CNC3CCNCC3)c21.Cl [SB-747651] | 14% | 0% | 34% | 21% | 3% | 0% | 40% | 11% | 0% | 87%
CCCC(=O)Nc1n[nH]c2ncccc12 [SB-601436] | 0% | 0% | 0% | 14% | 0% | 0% | 0% | 0% | 0% | 0%
C[C@@H]1CNc2c(sc3ccc4nc(-c5ccncc5)ccc4c23)C(=O)N1 | 0% | 0% | 0% | 0% | 21% | 0% | 17% | 0% | 0% | 56%
O=C(Nc1ccc(Oc2ccc3nc(NC(=O)C4CC4)cn3n2)c(F)c1)c1cccn(-c2ccccc2)c1=O | 0% | 0% | 0% | 0% | 0% | 0% | 37% | 45% | 0% | 0%
O=C(Nc1n[nH]c2cc(-c3ccco3)ccc12)C1CC1 [SB-737447] | 0% | 0% | 0% | 0% | 0% | 0% | 0% | 0% | 0% | 96.2%
CSc1nccc(-c2c(-c3ccc(F)cc3)ncn2CCCN2CCOCC2)n1.Cl [SB-217146] | 21% | 0% | 0% | 0% | 0% | 0% | 0% | 0% | 0% | 25%
